TEAD-YAP block: TEAD-YAP interaction inhibition. 640,000 compounds, 1.4% hits. inhibition, % at 9.12 µM. HEK-TIYL cells, TEAD-Gal4/YAP UAS-luciferase luminescence; in the data active = inhibition above about 32%
GPR151 activ: human GPR151 activation | PathHunter beta-arrestin GPR151 cells, luminescence | activation, % at 11.2 µM | 650,000 compounds, 1% hits; in the data active = activation above about 4.9%
Target sequence (Q8TDV0 whole entry, looked up): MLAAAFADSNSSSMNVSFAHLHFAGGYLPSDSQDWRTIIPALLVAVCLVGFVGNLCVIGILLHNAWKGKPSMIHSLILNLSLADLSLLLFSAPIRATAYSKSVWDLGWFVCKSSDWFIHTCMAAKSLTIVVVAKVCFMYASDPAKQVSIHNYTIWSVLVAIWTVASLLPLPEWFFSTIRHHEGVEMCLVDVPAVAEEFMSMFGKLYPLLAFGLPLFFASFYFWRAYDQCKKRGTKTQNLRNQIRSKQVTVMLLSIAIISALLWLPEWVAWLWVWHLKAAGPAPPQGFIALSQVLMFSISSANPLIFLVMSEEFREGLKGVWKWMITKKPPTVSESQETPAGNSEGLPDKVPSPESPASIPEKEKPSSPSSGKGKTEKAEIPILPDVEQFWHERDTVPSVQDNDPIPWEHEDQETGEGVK
FBW7 act: activators of human E3 ligase FBW7; normalized activity (activation), % at 26.1 µM; AID 1259310; 650,000 compounds, 0.13% hits; AlphaScreen FBW7–phospho-cyclin E peptide binding, activator screen; in the data active = normalized activity above about 1.9%;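 also: purified mutant Fbw7 with reduced substrate affinity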
MITF inh: human MITF inhibition, primary screen; inhibition, % at 2.6 µM; AID 1259374; O75030; 650,000 compounds, 0.91% hits; AlphaScreen MITF homodimerization, bead proximity signal; in the data active = inhibition above about 50%
GPR151 conf act: confirmation of human GPR151 activators; activation, % at 11.2 µM; shares compounds with GPR151 activ; GPR151 PathHunter beta-arrestin cells, luminescence, 90 min; % of EA-reagent control over plate median; 6,700 tested, under 10 active;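 active = mean percent activation across replicates above the confirmation screen cutoff of 4.91%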
GPR119 ag: activates human GPR119 in a GPR151 counter-screen; shares compounds with GPR151 activ; GPR119 PathHunter beta-arrestin cells, luminescence, 90 min; 0 = compound-well median, 100 = enzyme-acceptor control; activation, % at 11.2 µM; 6,700 compounds, 0.3% hits;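 active = mean percent activation in the counterscreen above 29.09%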;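 also: counterscreen on off-target GPR119 to flag nonselective hits from the GPR151 activator screen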
Numbers stand for hits; . = inactive; / = no result given; ! = not active in a repeat. Rows were chosen to be rich in hits. Some 3.5% of all compounds tested hit in one or more screens of this group.

SMILES	TEAD-YAP block	GPR151 activ	FBW7 act	MITF inh	GPR151 conf act	GPR119 ag
O=[N+]([O-])c1ccc(S(=O)(=O)Nc2ccc(-c3nc4ccccc4[nH]3)cc2)cc1	.	.	.	.	/	/
CC(C)C1N=C2c3ccccc3N=C(SCC(=O)NCCc3ccccc3)N2C1=O (centres undefined)	.	5.8	.	.	.	.
Cc1ccc(C(=O)N(Cc2ccncc2)Cc2cccc(OC3CCOC3)c2)s1 (centres undefined)	.	.	.	.	/	/
O=S(=O)(c1cccc(Cl)c1)N1CCC(c2nc3ccccc3[nH]2)CC1	.	.	.	.	/	/
CCN(CC)c1ccc(/C=N/NC(=O)c2nnn(-c3nonc3N)c2CN(C)C)c(O)c1	.	.	.	.	/	/
Cc1ccc2c(c1)cc1c(=O)n(CC(=O)N3CCN(Cc4ccccc4)CC3)nc(C)n12	.	.	.	.	/	/
O=C(NN=C1CCCCC1)C(O)(c1ccccc1)c1ccccc1	.	9.9	.	.	.	.
CCN(CC)CCCCCCn1c(C)cc(=O)n(C)c1=O	.	.	.	.	/	/
Cn1ccnc1SCCNC(=O)CC1C(=O)NCCN1CC1CCCCC1 (centres undefined)	.	7.6	.	.	.	.
CC1CC(C)CN(S(=O)(=O)c2ccc(NC(=O)Cc3ccc4c(c3)OCCO4)cc2)C1 (centres undefined)	.	.	.	.	/	/
O=C(NC1CCSC1=O)C1CN(C(=O)c2ccc(F)c(F)c2)C1 (centres undefined)	.	8.2	.	.	.	.
CCCOC(=O)CN1C(=O)c2ccc(Br)cc2C1=O	.	8.7	.	.	.	.
C=CCOc1ccc(/C=C2\SC(NC(C)=O)=NC2=O)cc1OCC	.	.	.	.	/	/
CN1C(=O)c2ccc(S(=O)(=O)c3ccc(C(=O)O)cc3)cc2C1=O	.	5.5	.	.	.	.
C=C(C)CCC(C)N1CCC(Oc2cccc(C(=O)NCCOC)c2)CC1 (centres undefined)	.	.	.	.	/	/
O=S(=O)(O)c1ccc(N/N=C/C2=C(N3CCOCC3)C(=C\c3ccccc3)/CC2)cc1	.	.	.	.	/	/
Cc1sc2ncnc(OCc3ccc(C(=O)OC(C)C)o3)c2c1C	.	.	.	.	/	/
CCOC(=O)C1=C(C)N=c2s/c(=C\c3ccc(-c4ccccc4C(=O)O)o3)c(=O)n2C1c1ccccc1OC (centres undefined)	.	5.7	.	.	.	.
c1ccc(Nc2cc(Nc3ccc(N4CCOCC4)cc3)ncn2)cc1	.	.	.	.	/	/
O=C(Nc1cccc(Oc2ccc(C(=O)O)c(C(=O)O)c2)c1)c1ccc([N+](=O)[O-])cc1	.	.	.	.	/	/
Oc1ccc(-c2cnn3c(NCc4ccc(F)cc4)ccnc23)cc1	.	6.5	.	.	.	.
COc1cc([N+](=O)[O-])ccc1NC(=O)N1CC(C)OC(C)C1 (centres undefined)	.	7.0	.	.	.	.
Cc1cccc(Oc2ccc(NC(=O)c3ccccc3C(=O)O)cc2)c1C	.	.	.	.	/	/
O=C(NC(c1ccc(Cl)cc1)c1ccc2cccnc2c1O)C1CCCCC1 (centres undefined)	.	.	.	.	/	/
CC(C)(C)n1nc(-c2ccccc2)c2c(N)ncnc21	/	5.2	/	/	.	.
SMILES	TEAD-YAP block	GPR151 activ	FBW7 act	MITF inh	GPR151 conf act	GPR119 ag
COc1ccc(OC(=O)c2cccc(Br)c2)cc1	.	.	.	.	/	/
COC(=O)c1ccc2c(=O)n(CCc3ccc(S(N)(=O)=O)cc3)c(SCC(=O)c3ccccc3)nc2c1	.	.	.	.	/	/
CC(=O)c1ccc(NC(=O)CSc2ccc3nnc(-c4ccc(C)cc4)n3n2)cc1	.	5.8	.	.	.	.
COc1ccc(-c2noc(CNC(=O)Cc3ccc(OC)c(OC)c3)n2)cc1	.	5.1	.	.	.	.
COCCNC(=O)c1cccc(OC2CCN(C(C)CSC)CC2)c1 (centres undefined)	.	7.0	.	.	.	.
Cc1cc(Br)cc(C)c1OCC(=O)Nc1ccc(S(N)(=O)=O)cc1	.	.	.	.	/	/
Cc1cc(NC(=O)C(N)=O)ccc1Br	.	5.0	.	.	.	.
COC(=O)C1=C(C)Nc2nnnn2C1c1ccccn1 (centres undefined)	.	.	.	.	/	/
Nc1c(-c2ccccc2)c(-c2ccccc2)nn1Cc1ccccc1	.	6.9	.	.	.	.
CCOc1ccccc1OCCN1CC(C)OC(C)C1 (centres undefined)	.	.	.	.	/	/
O=C1CCCN1CCn1cnc2c(NCc3cccc(C(F)(F)F)c3)nc(Nc3ccc(N4CCOCC4)cc3)nc21	.	5.6	.	.	.	.
Cc1ccc(S(=O)(=O)Oc2ccccc2/C=N/N=C(N)N)cc1	.	.	.	.	/	/
COc1cc(C)nc(N2CCC(C(=O)NCc3ccco3)CC2)n1	.	.	.	.	/	/
CCCCC1(CCCC)NC(=S)N(c2ccc(C)cc2)N1	.	11	.	.	.	.
Cc1cc2c(cc1C)C(c1cc([N+](=O)[O-])ccc1Cl)CC(=O)N2 (centres undefined)	.	5.0	.	.	.	.
NC(=O)c1ccccc1NC(=O)CCn1c(=S)oc2ccccc21	.	7.8	.	.	.	.
CCc1cc2cc3c(cc2nc1SCC(=O)OC)OCCO3	.	.	.	.	/	/
CC(C)N(C)C(=O)C1CC(=O)c2sc(NC(=O)c3ccccc3)nc2C1 (centres undefined)	.	6.4	.	.	.	.
Cc1cccc(N(Cc2c(F)cccc2Cl)S(C)(=O)=O)c1	.	6.9	.	.	.	.
CC(=O)c1ccc(Nc2c(-c3ccccc3)c(=O)c2=O)cc1	.	5.4	.	.	.	.
CC(C)NC(=O)C(=O)N/N=C/c1ccc(OCc2ccc(Cl)cc2)cc1	.	.	.	.	/	/
COC(=O)c1ccc(NC(=O)Cn2cnc3c(cnn3-c3ccc(C)c(C)c3)c2=O)cc1	.	.	.	.	/	/
COCCN1C(=O)CC[C@@]23C1=NC(C(=O)OC)=C(C(=O)OC)[C@@H]2N(C)c1ccccc13	/	6.9	.	.	.	.
O=C(Nc1ccccc1O)c1ccc2c(c1)C(=O)N(c1ccc(Cl)cc1)C2=O	.	.	.	.	/	/
COC(=O)c1ccc(NC(=O)Cn2nc3n(C)c4ccccc4n3c(=O)c2=O)cc1	.	8.8	.	.	.	.
SMILES	TEAD-YAP block	GPR151 activ	FBW7 act	MITF inh	GPR151 conf act	GPR119 ag
CCC(C)NC(=O)CCNS(=O)(=O)c1ccc2nc(-c3ccccc3)[nH]c2c1 (centres undefined)	.	7.0	.	.	.	.
CCOC(=O)c1cccc(C(=O)Nc2ccccc2C(=O)OC)n1	.	.	.	.	/	/
CCC(C)(C)NS(=O)(=O)c1cc(Br)cnc1N	.	6.0	.	.	.	.
Cc1cc2[nH]c(=O)c(=O)[nH]c2cc1S(=O)(=O)NC1CCC(C)CC1 (centres undefined)	.	7.4	.	.	.	.
CCCCC[C@H](O)/C=C/[C@H]1C=CC(=O)[C@@H]1CCCCCCC(=O)O	/	.	/	.	/	/
COc1ccccc1-c1coc2cc(OC(=O)C(C)(C)C)ccc2c1=O	.	6.9	.	.	.	.
CCOc1ccc(C(=O)NCCn2cc(SC(=N)N)c3ccccc32)cc1	.	5.0	.	.	.	.
CCN(CC)C(=O)N1CCN(S(=O)(=O)c2cccc([N+](=O)[O-])c2)CC1	.	.	.	.	/	/
COc1ccc2c(CNC3CCCC(C)C3C)c(C(=O)O)n(Cc3ccc(C)cc3)c2c1 (centres undefined)	.	4.9	.	.	.	.
Cc1ccc(N(CC(=O)N2CCCCCC2)S(=O)(=O)c2ccccc2)cc1C	.	5.8	.	.	.	.
CSc1cccc(NC(=O)CCc2c(C)nc3nc(CN)nn3c2C)c1	.	.	.	.	/	/
CCS(=O)(=O)N1CCN(Cc2ccc(OC)c(OCc3ccccc3)c2)CC1	.	.	.	.	/	/
